SARS PLP yeast: qHTS of Yeast-based Assay for SARS-CoV PLP; AID 485353, 2010; hit rate 0.19% among 330,000; Potency, µM (titrated, usually from 32.9 µM), actives largely listed as activators; S. cerevisiae expressing SARS-CoV PLpro, growth rescue; calls by dose curve; note: nearly all actives have a fitted effect of over 55% in size
LASV entry inh: qHTS for Inhibitors of binding or entry into cells for Lassa Virus. hit rate 1.2% among 300,000. Potency, µM (doses to about 37.9 µM), actives largely listed as inhibitors. Lassa virus pseudotype entry inhibition, cell reporter; calls by dose curve; tested in HEK293 cells; note: nearly all actives have a fitted effect of over 50% in size
HCV inhibitor: qHTS Assay for Inhibitors of Hepatitis C Virus (HCV) | Huh7.5.1 HCVcc-Cre infection, luciferase reporter, 44 h | Potency, µM (series often up to 41.8 µM), most hits filed as inhibitors | hit rate 3.4% among 340,000; active = well fitted inhibition curve with a large enough effect; inconclusive = small, poorly fitted or top-dose-only effect, or another doubt; inactive = no such curve, though single readings can be large or run the other way
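Reporter virus HCVcc-Cre (~0.5 moi) infects cells exposed to compound; seeding density 1,000 cells/well with 4 h settling beforehand. Luminescence, 15 sec read, taken 44 h post-infection following a 15 min RT substrate incubation.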
HCMV inh: qHTS Assay for inhibitors of the human cytomegalovirus (HCMV); AID 1259415, 2018; hit rate 4.5% among 410,000; HFF cells, HCMV-luciferase reporter, 72 h; active compounds read low; activity change, negative = inhibition, % at 57.5 µM; in the data active = activity change below about -60%; inconclusive = no clear call, values can overlap the other calls; inactive = above about -39%
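Two-dose cell screen: HFF monolayers treated with compounds and infected with luciferase-expressing HCMV at 1 PFU/cell, 72 h at 37C, then lysed for luciferase measurement.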
FMDV antiviral: High Throughput Screening for Foot and Mouth Disease Virus Antivirals | FMDV antiviral cell-based qHTS | Potency, µM (doses to about 57.9 µM), usual class: inhibitors | hit rate 1.2% among 410,000 | AID 1159524, 2015; calls by dose curve; tested in HEK293T cells; note: read-out not given here; nearly all actives have a fitted effect of over 45% in size
Marburg entry inh: qHTS for inhibitors of binding or entry into cells for Marburg Virus; hit rate 1.8% among 300,000; Potency, µM (doses to about 37.8 µM), hits mostly inhibitors; AID 540276, 2011; Marburg virus pseudotyped entry inhibition, cell reporter; calls by dose curve; tested in HEK293 cells
Of the large screens only hits and unclear results are named; the others gave an inactive call; ! = a repeat was not active. Most compounds without a hit are left out; they make up all but 8% or so of the library.

COc1ccc(-c2nc3sc(CCNC(=O)c4cccc(C(F)(F)F)c4)c(C)n3n2)cc1	none (no result: SARS PLP yeast, HCV inhibitor, Marburg entry inh)
Cc1cc(N2CCN(c3ncccn3)CC2)nc2c(C)cccc12	HCV inhibitor inconclusive, FMDV antiviral inconclusive, Marburg entry inh inconclusive (no result: HCMV inh)
CCc1cccc2c(-c3ccccc3)nc(SCC(=O)Nc3ccc(OC)cc3)nc12	none (no result: SARS PLP yeast, HCV inhibitor)
COc1cc(OC)cc(C(=O)Nc2cccc3cccnc23)c1	Marburg entry inh inconclusive
COc1cccc(CNC(=O)CCc2c(C)nc3c(c(C)nn3-c3ccc(C)c(C)c3)c2C)c1	Marburg entry inh inconclusive (no result: SARS PLP yeast, HCV inhibitor)
Cc1onc(-c2ccccc2)c1C(=O)OCC(=O)Nc1ccc(Cl)cc1	HCV inhibitor 10µM (no result: LASV entry inh, Marburg entry inh)
O=C(CCN1C(=O)/C(=C\c2ccccc2)SC1=S)NNC(=O)c1ccncc1	none (no result: LASV entry inh, Marburg entry inh)
CN(C)c1nc(-c2ccccc2)ncc1S(=O)(=O)c1ccccc1	HCV inhibitor inconclusive (no result: LASV entry inh, Marburg entry inh)
O=C(N/C(=C/c1cccs1)C(=O)N1CCCCCC1)c1ccccc1	HCMV inh -98
Cc1cccc(NC(=O)c2ccc(N(C)C3CCCCC3)c([N+](=O)[O-])c2)n1	LASV entry inh inconclusive, HCV inhibitor 14µM, HCMV inh inconclusive, FMDV antiviral inconclusive, Marburg entry inh inconclusive
O=C(/C=C/c1ccccn1)c1cc(Cl)cc(Cl)c1O	HCV inhibitor 13µM (no result: LASV entry inh, Marburg entry inh)
O=C1CCN(S(=O)(=O)c2ccccc2)CCN1CCOCc1ccc(C(F)(F)F)cc1	HCV inhibitor 10µM, FMDV antiviral inconclusive (no result: LASV entry inh, Marburg entry inh)
CSc1cccc(NC(=O)C2CCN(S(=O)(=O)c3ccc4c(c3)CCCN4C(=O)C3CCC3)CC2)c1	none (no result: SARS PLP yeast, HCV inhibitor, Marburg entry inh)
CC(Cl)C(=O)N1c2ccccc2CCc2ccccc21 (stereo not given)	none (no result: LASV entry inh, Marburg entry inh)
COCC#Cc1cnc2c(c1)C(=O)N([C@@H](C)CO)C[C@H](C)[C@H](CN(C)C(=O)c1ccc3c(c1)OCO3)O2	none (no result: SARS PLP yeast, LASV entry inh, HCV inhibitor, FMDV antiviral, Marburg entry inh)
Cc1nn(-c2ccccc2)c(N)c1Sc1ccc([N+](=O)[O-])cc1	FMDV antiviral 32µM
COc1ccc(C2c3ccc(O)cc3Oc3ncn(Cc4ccco4)c(=N)c32)cc1OC (stereo not given)	HCV inhibitor inconclusive, HCMV inh inconclusive (no result: LASV entry inh, Marburg entry inh)
Cc1cc(C)nc(SCc2nnc(SCC(=O)Nc3ccc(C)c(C)c3)n2Cc2ccco2)n1	LASV entry inh inconclusive, HCV inhibitor 25.1µM, Marburg entry inh inconclusive
CCCN(CCC)CCCNC(=O)Cn1cnc2sc(C)c(S(=O)(=O)N3CCCCC3)c2c1=O	LASV entry inh inconclusive, HCMV inh -71!
Cc1ccccc1-n1ncc2c(SCC(=O)N3c4ccccc4CC3C)ncnc21 (stereo not given)	HCV inhibitor inconclusive, HCMV inh -67.4, Marburg entry inh inconclusive (no result: FMDV antiviral)
CSc1ccc(/C=C/C(=O)c2ccc(NC(C)=O)cc2)cc1	none
CC(C)N1CCN(c2ccc(OCC3COC(Cn4cncn4)(c4ccc(Cl)cc4Cl)O3)cc2)CC1 (stereo not given)	HCV inhibitor inconclusive, Marburg entry inh inconclusive (no result: SARS PLP yeast)
COc1ccc(OC)c(C2c3c(-c4ccc(Br)cc4)n[nH]c3C(=O)N2c2ccc(Cl)cc2)c1 (stereo not given)	LASV entry inh inconclusive, HCMV inh -104.9, Marburg entry inh inconclusive (no result: SARS PLP yeast, HCV inhibitor)
COc1ccc(NC(=O)c2cc(S(=O)(=O)N3CCCC(C)C3)cn2C)c(OC)c1 (stereo not given)	LASV entry inh inconclusive (no result: SARS PLP yeast, HCV inhibitor, Marburg entry inh)
O=C(Nc1ccc(Cl)c(S(=O)(=O)N2CCOCC2)c1)c1ccc(Cl)nc1	LASV entry inh inconclusive, HCV inhibitor 11µM, HCMV inh inconclusive, FMDV antiviral 18µM, Marburg entry inh inconclusive
CCCN(CCC)C(=O)CSc1nc2ccccc2c(=O)n1C1CCCC1	HCV inhibitor 11µM, HCMV inh inconclusive, Marburg entry inh inconclusive
Cc1ccc(NC(=O)C(OC(=O)c2cc(C)oc2C)c2ccccc2)cc1 (stereo not given)	HCMV inh -61, Marburg entry inh inconclusive
O=C(NCc1ccc(Cl)cc1)O[C@H]1CC[C@@]23CCCN2C(=O)CCC[C@H]3[C@H]1Cc1ccccc1	none (no result: SARS PLP yeast, LASV entry inh, HCV inhibitor, FMDV antiviral, Marburg entry inh)
CCNc1ncc2nc(-c3ccc(F)cc3)c(=O)n(-c3ccc(OC)cc3)c2n1	none (no result: SARS PLP yeast, LASV entry inh, HCV inhibitor, HCMV inh, Marburg entry inh)

Assay outcomes as filed in PubChem BioAssay.
